# Results from PubChem BioAssay AID1321 (The Scripps Research Institute Molecular Screening Center, 2008).
# Out of some 220,000 compounds screened, about 2,600 (1.2%) were called active. For the sample, actives were picked, then their nearest neighbours and some compounds at random. Unmarked numbers belong to inactive results.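 How the source made its calls: active means activation above the mean of all tested compounds plus 3 SD, set per screening run (cut at about 8.8% in these data); inactive means the rest.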
# Biological target: Wee1-like protein kinase (Homo sapiens) (UniProt P30291)
# Test: compounds stabilizing Wee1-luciferase fusion – cell-based, HeLa, Wee1K328M-luciferase, luminescence, primary screen (AID 1321);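 further: cells exposed to compound for 20 h before luminescence read; 0% = DMSO alone and 100% = MG132 at 30 µM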
# Conditions: HeLa Luc-Wee1K328M stability, at 5 µM, hits give high values, 100% = proteasome inhibitor MG132 effect
row,SMILES,reporter increase
1,COc1cccc(-c2nnc(SCCOc3ccc4c(C)cc(=O)oc4c3)o2)c1,9.51% (active)
2,O=C(CSc1nn(-c2ccc(F)cc2)c(=S)s1)NC1CCS(=O)(=O)C1 (stereo not given),0.51%
3,O=C(NCCN1CCOCC1)c1c(F)c(F)c(F)c(F)c1F,-1.64%
4,O=C(CSc1nnnn1-c1ccc(O)cc1)c1ccc(F)cc1,-3.92%
5,Cc1ccc(COc2ccc(/C=N/NC(=O)CN3CCCCC3)cc2)cc1,22.3% (active)
6,COc1ccc(C(=O)N/N=C(\C)CC(=O)Nc2ccc(Cl)cn2)cc1,0.12%
7,COc1cc(/C=N\Nc2nc(-c3cccs3)c(NC(C)=O)s2)ccc1O,-1.53%
8,Nc1[nH][nH]c(=O)c1N=Nc1ccc2c(c1)OCO2,9.03% (active)
9,Cc1csc(/N=C/N(C)C)c1C#N,-2.57%
10,O=C(CNCc1ccco1)Nc1cc(S(=O)(=O)N2CCOCC2)ccc1N1CCCC1,-2.01%
11,COc1ccc(-n2c(=S)[nH]c3sc4c(c3c2=O)CCc2ccccc2-4)cc1,8.88% (active)
12,Cc1cc(=O)oc2cc(OCCC[n+]3ccccc3)ccc12,-1.76%
13,O=C(COC(=O)c1ccc(NS(=O)(=O)c2cccs2)cc1O)Nc1ccc(F)cc1,-0.64%
14,C/C=C/c1ccc(OCC(O)CN2CCCCCCC2)c(OC)c1 (stereo not given),-0.18%
15,Cc1ccc(N2CCN(S(=O)(=O)N(C)C)CC2)cc1Cl,13.4% (active)
16,COc1ccc(-n2ncc3c(N4CCCc5ccccc54)ncnc32)cc1,3.61%
17,CC(NS(=O)(=O)c1ccccc1)c1n[nH]c(=S)n1-c1ccccc1 (stereo not given),0.56%
18,COc1ccc(Br)cc1/C=N/NC(=O)c1cccc(S(=O)(=O)N2CCOCC2)c1,8.21%
19,COc1ccccc1OCCOc1ccc(/C=N/n2cnnc2)cc1,3.34%
20,COC(=O)c1sccc1NN1C(=O)c2ccccc2C1=O,-2.49%
21,COc1ccccc1C(=O)n1nc(-c2ccccc2)nc1N,0.74%
22,O=C(COC(=O)c1cc(S(=O)(=O)N2CCCCC2)ccc1Cl)NCc1ccco1,5.36%
23,COCC(C)OC(=O)c1c(N)n(CCCN2CCOCC2)c2nc3ccccc3nc12 (stereo not given),-0.94%
24,COc1ccc(-n2ncc3c(N4CCc5ccccc54)ncnc32)cc1,8.86% (active)
25,COc1ccc(C2c3ccc(O)cc3Oc3ncn(CCCO)c(=N)c32)cc1OC (stereo not given),2.84%

row,SMILES,reporter increase
1,Cn1c(=O)c2c(nc(NCc3ccccc3)n2CC(N)=O)n(C)c1=O,-2.48%
2,COc1ccc(-c2csc(Nc3ccccn3)n2)cc1,0.98%
3,CCOC(=O)c1cc(NC(=O)c2cccnc2)cc(C(=O)OCC)c1,-1.21%
4,COc1ccc(NC(=O)c2cn(-c3ccccc3)nc2SC)cc1,-2.29%
5,CCN(CC)CCn1cnc2c1c(=O)n(CCOC(=O)c1cc(OC)c(OC)c(OC)c1)c(=O)n2C,-2.15%
6,O=C(N/N=C/c1ccc2c(c1)OCO2)C(=O)N1CCCC1,2.71%
7,CC(=O)N1CC[n+]2c(-c3ccc([N+](=O)[O-])cc3)csc21,-3.06%
8,S=C(NNC(=S)NC1CC2CCC1C2)NC1CC2C=CC1C2 (stereo not given),-2.51%
9,COc1ccc(CC(=O)N/N=C(\C)c2ccccn2)cc1,3.82%
10,O=S(=O)(NCc1ccccn1)c1ccc(Br)s1,9.46% (active)
11,c1ccc(Nc2nc(-c3ccncc3)cs2)nc1,11.1% (active)
12,N#CCc1ccc(OC(=O)c2cccnc2)cc1,-2.7%
13,COc1ccc(CN2C(=O)CC(Cc3ccc(C)cc3)C2=O)cc1OC (stereo not given),10.8% (active)
14,Cc1nc2cc(NC(=O)NC3CC3)ccc2n1C,12.8% (active)
15,Cc1cc(C)cc(NC(=O)C2CCN(c3nc(C)cc(C)n3)CC2)c1,-2.65%
16,C/C(=N\NC(=S)Nc1ccc(C)cc1)c1cc2ccccc2o1,5.15%
17,O=C(NCc1ccco1)C1CCCN1S(=O)(=O)c1ccccc1C(F)(F)F (stereo not given),-1.13%
18,COc1cc2nc(Cl)nc(NCCO)c2cc1OC,-0.52%
19,CC(C)CN(CC(C)C)CC(O)CN(c1ccccc1)S(=O)(=O)c1ccccc1[N+](=O)[O-] (stereo not given),-0.95%
20,COc1ccc(CCNS(=O)(=O)c2ccc(C(=O)NCc3ccco3)cc2)cc1OC,-0.79%
21,CC(=O)OCCOCn1cnn2c(=O)c(Br)c(C)nc12,5.31%
22,O=C(COc1ccccc1Cl)Nc1ccc(C(=O)c2ccc(C(=O)O)cc2)cc1,-1.08%
23,COc1cc(/C=C2/C(=O)NN(c3ccc(F)cc3)C2=O)cc([N+](=O)[O-])c1O,-0.14%
24,CCN(CC(=O)Nc1cccc(S(N)(=O)=O)c1)Cc1nc2ccccc2c(=O)[nH]1,-3.31%
25,Cc1ccc2[nH]c(=O)c(CN3CCCCC3)c(-c3ccccc3)c2c1,11.8% (active)

row,SMILES,reporter increase
1,O=c1[nH]c(SCc2cccc(F)c2)nc2ccccc12,-1.83%
2,CCCCCC(=O)Nc1ccc2oc(-c3ccncc3)nc2c1,-0.09%
3,O=C(Nc1ccc2c(c1)OCCO2)c1ccoc1,2.96%
4,COC(=O)c1ccc(S(=O)(=O)N(CCO)Cc2ccccc2)n1C,0.33%
5,[O-][N+]12CCCCC1CCCC2CO (stereo not given),-2.55%
6,c1cnc(Nc2nc(-c3ccc4ccccc4c3)cs2)nc1,-0.11%
7,CS(=O)(=O)N1CCC(C(=O)N2CCN(c3ccccc3)CC2)CC1,11.4% (active)
8,CCOC(=O)c1[nH]c(C)c(C(=O)OCC(=O)N2c3ccccc3CC2C)c1C (stereo not given),15.6% (active)
9,C=CCn1c(-c2ccc3[nH]c(C)c(C)c3c2)n[nH]c1=S,-4.16%
10,CN(C)c1ccnc(Nc2ccc(F)cc2)c1C#N,4.88%
11,CC(=O)Nc1cccc([N+](=O)[O-])c1,1.71%
12,CN1CCN(c2ccc(S(=O)(=O)N3CCOCC3)cc2NC(=O)CCc2ccccc2)CC1,1.28%
13,CCN(CC)C(=O)c1sc2nc(-c3ccccc3)ccc2c1N,15.4% (active)
14,Fc1ccc(Nc2nnns2)cc1,-1.03%
15,COc1ccc(Nc2ncc(C(=O)N3CCN(c4ccccc4OC)CC3)c3ccccc23)cc1,8.82% (active)
16,NC(=O)Cc1ccc2c(c1)[nH]c1ccccc12,0.52%
17,CCC(C(=O)OCC(=O)Nc1ccccc1-c1ccccc1)c1ccccc1 (stereo not given),3.65%
18,Cc1ccccc1N1CCN(CCCOc2ccc3c(C)cc(=O)oc3c2)CC1,-1.06%
19,CCc1ccc(S(=O)(=O)Nc2ccc(C)c(NS(C)(=O)=O)c2)cc1,-2.18%
20,CCn1c2ccccc2c2cc(NC(=O)COC(=O)c3cc(S(=O)(=O)N4CCCCC4)ccc3Cl)ccc21,11.6% (active)
21,CC(C)(C)NC(=O)CN(C(=O)c1ccc(Cl)nc1)c1cccc2ccccc12,-1.92%
22,CS(=O)(=O)c1ccc2nnn(OCC(=O)Nc3cccc(C#N)c3)c2c1,0.86%
23,CCn1c(SCC(=O)c2ccc3ccccc3c2)nnc1-c1cccs1,4.66%
24,CC(C)NS(=O)(=O)c1ccc(NC(=O)C2CCCCC2)cc1,-3.05%
25,CNC(=O)c1csc(Cc2c(Cl)sc3ccc(Cl)cc23)n1,0.14%

row,SMILES,reporter increase
1,Brc1ccc(-c2noc(-c3ccccc3)n2)o1,0.13%
2,COCCOC(=O)c1c(C)oc2cc(Br)c(OCC(N)=O)cc12,10.5% (active)
3,COc1ccc(Cl)cc1CSc1ncn[nH]1,-0.89%
4,COc1ccc(NC(=O)CCN2C(=O)/C(=C/c3ccc4c(c3)OCO4)SC2=S)cc1,0.36%
5,NS(=O)(=O)c1ccc(NC2=CC(c3ccc(F)cc3)N(c3ccc(S(N)(=O)=O)cc3)C2=O)cc1 (stereo not given),0.72%
6,Cc1cc(C)nc(NC(=O)/C=C/c2ccc(Cl)cc2)n1,-2.67%
7,Cn1ccc(NC(=O)Nc2ccc(Cl)cc2)n1,2.1%
8,CN1C(=O)/C(=C/C=C2\SCCN2C)OC1=S,9.67% (active)
9,CN(C)S(=O)(=O)c1cccc(NC(=S)N/N=C/C(=O)c2ccccc2)c1,-1.91%
10,COc1ccc(CCN2C(=O)C3CC=C(C)CC3C2=O)cc1OC (stereo not given),5.14%
11,Cc1ccc(CC2CC(=O)N(c3nc(C)cc(C)n3)C2=O)cc1 (stereo not given),-2.45%
12,O=C(O)CCn1cc(/C=C/C(=O)c2ccc(Cl)cc2)c(-c2cccc(Br)c2)n1,-0.48%
13,O=C(Nc1ccc2nc3n(c(=O)c2c1)CCCCC3)c1ccccc1Cl,0.41%
14,CCOC(=O)c1c(/N=C/C2C(=O)CC(C)(C)CC2=O)sc(C)c1C,12.6% (active)
15,CC(C)CNC(=O)C(=O)NCc1ccccc1,-2.69%
16,CN1CCN(C(=O)CCc2nc(-c3ccc(Cl)cc3)no2)CC1,2.75%
17,Cc1nc(-c2ccccc2)sc1-c1nnc(C2CC2)o1,-1.78%
18,O=C(CSc1nc2[nH]ncc2c(=O)n1-c1ccccc1)N1CCCc2ccccc21,-1.42%
19,O=C(Nc1ccccc1)Nc1ccc(C(F)(F)F)cn1,0.31%
20,COc1ccccc1N1CCN(C(=O)c2cn(-c3ccccc3)nc2-c2cccnc2)CC1,-0.84%
21,CN(CC(=O)Nc1cccc(F)c1)CC(=O)Nc1cccc([N+](=O)[O-])c1,3.36%
22,CCOc1ccc(/C=N/Nc2nncc(-c3ccccc3)n2)cc1OC,16.9% (active)
23,Cc1cc(C(=O)CSc2nc(N)cc(=O)[nH]2)c(C)n1Cc1ccco1,2.39%
24,CC(=O)Cn1ncc(N2CCOCC2)c(Br)c1=O,1.92%
25,O=C1CC(Cc2ccc(Cl)cc2)C(=O)N1c1cc(Cl)ccn1 (stereo not given),2.19%
